Most compounds without a hit are left out; they make up all but 19% or so of the library.
TDP1 cell noCPT: qHTS for Inhibitors of human tyrosyl-DNA phosphodiesterase 1 (TDP1): qHTS in cells in absence of CPT | DT40 Tdp1-/- hTDP1 cells, no CPT, ATP luminescence, 48 h | Potency, µM (series often up to 46.2 µM), inactives show top-dose activity change, negative = growth inhibition, actives largely listed as inhibitors | actives 15% (n = 420,000) | AID 686978, 2013; also: potency is read from the fitted curve at half-maximal effect; nearly all actives have a fitted effect of over 55% in size
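Seeded 400 DT40-hTDP1 cells/well (vehicle DMSO, no 20 nM CPT); pinned compounds; ≥48 hr at 37 °C; CellTiter-Glo luminescence as viability measure.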
Giardia killer: kills Giardia lamblia; Giardia lamblia trophozoite viability; activity change, % at 7.66 µM, hits read low; actives 0.15% (n = 340,000); AID 540267; in the data active = activity change below about -80%; inconclusive = between about -30% and that limit;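 also: parasites exposed to compound for two days anaerobically before the ATP read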
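Killing of trophozoites was scored by loss of ATP luminescence after a 48 hrs anaerobic exposure to compounds at 37 deg C, using 100 cells per well.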
IL-1B inflam inh: blocks inflammasome-driven IL-1 beta release; activity change, % at 57.5 µM; actives 4.7% (n = 360,000); THP-1 LPS/ATP IL-1B secretion, AlphaLISA, 16 h; hits give low values; in the data active = activity change below about -50%; inconclusive = mostly about -30% to -49%
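THP-1 cells pretreated 1 hr with compounds (up to 57.5 uM final), then stimulated with LPS (250 ng/mL final) plus ATP (1.25 mM final); secreted IL-1B measured by AlphaLISA after 16 hr, decreased signal indicating inhibition.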
ELG1 DNA repair: ELG1-dependent DNA repair inhibition; HEK293T ELG1-luciferase reporter, luminescence, 16 h; DNA damage induced by 5-fluorouridine; Potency, µM (titrated, usually from 46.1 µM), without a hit: at the top dose activity change, negative = inhibition, usual class: inhibitors; actives 2.3% (n = 330,000); also: potency is read from the fitted curve at half-maximal effect; nearly all actives have a fitted effect of over 55% in size
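DMSO vehicle served as the neutral condition. Each well held 2,000 cells given 5-fluorouridine plus compound; after 16 hr at 37 °C/5% CO2, ONE-Glo was added and luciferase measured 30 min later.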
TDP1 block: inhibitors of human tyrosyl-DNA phosphodiesterase TDP1. Q9NUW8. recombinant TDP1, AlphaScreen DNA substrate cleavage. Potency, µM (top dose mostly 130 µM), for inactives: top-dose activity change, negative = inhibition, hits mostly inhibitors. actives 0.28% (n = 350,000). AID 485290; also: potency is read from the fitted curve at half-maximal effect; nearly all actives have a fitted effect of over 40% in size
Target sequence (Q9NUW8 whole entry, looked up): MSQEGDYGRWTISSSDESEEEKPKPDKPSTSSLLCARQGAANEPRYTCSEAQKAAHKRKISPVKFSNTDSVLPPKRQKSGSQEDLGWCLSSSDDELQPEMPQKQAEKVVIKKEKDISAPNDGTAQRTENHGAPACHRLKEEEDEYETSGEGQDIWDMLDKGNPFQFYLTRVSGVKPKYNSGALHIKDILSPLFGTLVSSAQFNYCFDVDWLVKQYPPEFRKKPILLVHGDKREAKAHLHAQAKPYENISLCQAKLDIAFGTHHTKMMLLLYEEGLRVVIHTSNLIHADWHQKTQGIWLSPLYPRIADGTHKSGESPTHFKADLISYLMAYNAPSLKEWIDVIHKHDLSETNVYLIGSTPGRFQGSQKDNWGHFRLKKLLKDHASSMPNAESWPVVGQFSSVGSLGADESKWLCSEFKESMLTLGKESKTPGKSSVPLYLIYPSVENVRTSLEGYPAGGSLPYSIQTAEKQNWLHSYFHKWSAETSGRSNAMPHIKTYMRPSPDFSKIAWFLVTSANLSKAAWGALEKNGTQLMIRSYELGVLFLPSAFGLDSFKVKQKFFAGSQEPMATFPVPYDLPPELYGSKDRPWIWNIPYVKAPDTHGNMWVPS
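Compounds were preincubated with Tdp1 (1 nM final) for 15 min at room temperature before substrate (15 nM final) started a 5 min reaction; beads (10 ug/ml final) were then added for 10 min before AlphaScreen detection.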
DT40 TDP1 CPT: growth inhibition of DT40 Tdp1-/-;hTDP1 cells with camptothecin (screen for TDP1 inhibitors); chicken DT40 Tdp1-/-;hTDP1 cells + 20 nM CPT, ATP luminescence, 48 h; Potency, µM (series often up to 46.2 µM), without a hit: at the top dose activity change, negative = growth inhibition, usual class: inhibitors; actives 12% (n = 420,000); AID 686979; also: potency is read from the fitted curve at half-maximal effect; nearly all actives have a fitted effect of over 55% in size
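Chicken DT40 Tdp1-/- cells stably complemented with human TDP1 were seeded at 400 cells/well in medium containing 20 nM camptothecin, exposed to pin-transferred compounds, and grown at 37 °C for at least 48 hr. Viability was read as ATP luminescence.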
* marks the source's active call; other numbers are inactive results; i = inactive; ? = inconclusive; . = no result given; [ ] = another dose, or the depositor's remark. Unless noted, calls follow the shape of the dose curve; as a rule, active = well fitted curve in the direction sought with a large enough effect; inconclusive = small, poorly fitted or top-dose-only effect, or another doubt; inactive = no such curve, though single readings can be large; an effect the other way counts as inactive or inconclusive. % is scaled to controls: 0 for no effect and ±100 for the full control effect.

SMILES	TDP1 cell noCPT	Giardia killer	IL-1B inflam inh	ELG1 DNA repair	TDP1 block	DT40 TDP1 CPT
CN(NC(=O)c1ccccc1Cl)c1ncc(C(F)(F)F)cc1Cl	-28%	8	.	2%	6%	1%
COc1ccccc1C(=O)NC1CCN(C(=S)NCCc2ccccc2)CC1	-28%	13	-77*	?	6%	-4%
CCOc1cc(NC(=O)c2ccco2)c(OCC)cc1NC(=O)Cc1cccc(OC)c1	26µM*	10	-21	?	10%	?
COc1cc(C(=O)Nc2ccc(-c3nc4cc(C)c(C)cc4o3)cc2)cc(OC)c1OC	?	.	.	.	0%[12.3 µM]	?
CC1(C)O[C@H]2[C@@H](O1)[C@@H](C(=O)Nc1cc(F)ccc1F)O[C@@H]1OC(C)(C)O[C@@H]12	-6%	.	.	.	8%	-7%
CCOc1ccc(CN(C)C(=O)[C@H](Cc2ccccc2)NC(=O)OCc2ccccc2)cc1OC	21µM*	-10	-77*	?	6%	?
CCOC(=O)c1c(-c2ccccc2)csc1NC(=O)CSc1nnnn1C	?	0	-8	4.1µM*	0%	18µM*
Cc1cc(C)n(CCc2nc3c4ccccc4nc(N4CCN(c5ccccc5F)CC4)n3n2)n1	-18%	.	.	.	1%	-5%
COc1ccc([N+](=O)[O-])c(S(=O)(=O)c2ccccc2)n1	1.6µM*	-9	-96*	?	10%	0.58µM*
O=C(NC1CCCCC1)c1cc(Nc2cccc(C(F)(F)F)c2)nc2ccccc12	?	.	.	.	0%	21µM*
COC(=O)[C@@H](N)CSC/C=C(\C)CC/C=C(\C)CCC=C(C)C	?	.	.	.	7%	?
O=Cc1cccc(OCc2cccc3ccccc23)c1	2.6µM*	8	?	?	.	4.1µM*
c1ccc(Cn2c(-c3ccco3)nc3nc4ccccc4nc32)cc1	?	-16	-9	?	0%	13µM*
CCCCCc1ccc(-c2cn(Cc3ccc4c(c3)C(=O)c3ccccc3C4=O)nn2)cc1	-2%	.	.	.	.	-2%
O=C(c1ccc(Oc2ccc([N+](=O)[O-])cc2Cl)cc1)N1CCCC1	?	-1	0	?	6%	?
Cn1nc(C(=O)OCC(=O)Nc2ccc(S(N)(=O)=O)cc2)c2ccccc2c1=O	20%	7	20	12%	4%	2%
C=CCn1c2ccccc2c2nnc(SCCN3CCOCC3)nc21	?	15	-71*	-21%	.	-26%
Nc1c(C(=O)N/N=C/c2ccc(OCc3ccccc3)cc2)cnn1-c1ccccc1	12µM*	7	-7	0%	.	16µM*
O=C(Nc1c(C(=O)Nc2ccccc2)cnn1-c1ccccc1)c1ccco1	-20%	3	12	?	1%	-3%
Cc1c(C(=O)N2CCCC(c3ccccc3)C2)sc2ncnc(NCCc3ccccn3)c12 (stereo unspecified)	-14%	.	.	.	.	16%[9.04 µM]
Cc1cccc(Nc2nc(C)nc3c2oc2ccccc23)c1	?	7	4	?	.	16µM*
COc1ccc(S(=O)(=O)N2CCCCC2c2cc(C(=O)Nc3ccccc3)no2)cc1 (stereo unspecified)	-25%	.	0	.	.	-18%
Cc1ccc(-n2nc3c(=O)n(CCCC(=O)NCCc4ccccc4Cl)nc(C)c3c2C)cc1	15µM*	-22	.	.	-3%	8.2µM*
COc1ccc(CCn2nnnc2C(C(C)C)N2CCN(c3ncccn3)CC2)cc1OC (stereo unspecified)	-18%	7	-12	?	2%	-8%
COc1ccc(NC(=O)CSc2nc(-c3cc(OC)c(OC)c(OC)c3)[nH]c2-c2ccc(F)cc2)cc1	23µM*	.	.	.	-2%[12.3 µM]	?
SMILES	TDP1 cell noCPT	Giardia killer	IL-1B inflam inh	ELG1 DNA repair	TDP1 block	DT40 TDP1 CPT
O=C(Nc1ccccc1OC(F)F)c1cccc(S(=O)(=O)N2CCCC2)c1	?	-12	10	15%	1%	?
Cc1cc(NC(=O)c2ccc3sc([C@@H]4O[C@H](CO)[C@H](O)[C@H](O)[C@H]4O)nc3c2)no1	-1%	.	-15	.	.	-1%
CCc1ccc(NC2=CC(=O)C(=O)c3ccccc32)cc1	2.9µM*	-6	-87*	1%	.	2.3µM*
CC(CC(=O)c1ccccc1)=NCCCN=C(C)CC(=O)c1ccccc1	?	.	-12	.	.	-9%
N#CCCn1cc(/C=C2\NC(=S)N(c3ccccc3)C2=O)c(-c2ccc(-c3ccccc3)cc2)n1	8.2µM*	-4	-8	0%	0%	6.5µM*
CC(Oc1ccccc1)C(=O)OCC(=O)N1CC(=O)Nc2ccccc21 (stereo unspecified)	-1%	-2	17	-6%	5%	17%
CC1=NN(C(N)=S)C(=O)C1N=Nc1ccccc1C(=O)O (stereo unspecified)	-12%	9	-4	-4%	.	-5%
COc1ccc(/C=N/NC(=O)c2cc(-c3ccccc3OC(C)C)nc3ccccc23)cc1CN1CCOCC1	?	-3	?	?	5%	?
Cc1nc2nc(SCC(=O)NCc3ccccc3)nn2c(C)c1Cc1ccccc1Cl	?	.	.	.	3%	?
CC12CCC(=O)N1C(C(=O)Nc1ccc(Cl)c(Cl)c1)CS2 (stereo unspecified)	-26%	9	-50*	-3%	-3%	14%
Cc1ccc(C)c(S(=O)(=O)Nc2ccc3[nH]c(=O)[nH]c3c2)c1	?	10	11	-1%	8%	?
CCCCN(C)c1c(C)nc2ccc(C(=O)NCc3ccc(OC)cc3)cn12	13µM*	.	?	.	.	13µM*
Cc1ccc(-c2nn3c(C)nnc3s2)cc1NC(=O)c1ccc(-c2cccc(Cl)c2)o1	18µM*	10	104	18µM*	-1%	23µM*
COc1ccc(C(=O)NCc2nnc(SCC(=O)Nc3ccccc3OC)n2C)cc1	-14%	-11	62	11%	0%	-13%
CC(C)(C)c1ccc(OCC(=O)Nc2ccc(S(=O)(=O)Nc3ncccn3)cc2)cc1	-7%	.	.	.	2%	-12%
